In all, about 5,500 compounds went through this assay and about 2,000 (36%) were called active. Another 18% or so got no clear call; they are omitted. Some of the results follow. Unmarked numbers belong to inactive results. Cut-off read from the data, not from the text of the source: active = normalized growth mostly below about 0.91 (no sharp cut-off); inconclusive = no clear call, values can overlap the other calls; inactive = mostly above about 0.92.
Experiment: chemical genetic growth profiling, strain panel (AID 1159580);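 note: tested at 20 µM; growth read once vehicle control cultures reached saturation at 30 °C; 1 = growth at the plate median or of vehicle wells; lower values mean less growth of the strain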
Settings: S. cerevisiae deletion strains, growth OD
[1] = locus YDL101C, strain DUN1, active compounds read low
[2] = locus YHR030C, strain SLT2, active compounds read low

## NC(=S)N/N=C\c1ccc(F)c(Cl)c1
Locus YAL013W, strain DEP1, active compounds read low
  normalized growth: 0.921 (active)
Locus YBR229C, strain ROT2, active compounds read low
  normalized growth: 0.995
[1]
  normalized growth: 0.972
Locus YDL134C, strain PPH21, active compounds read low
  normalized growth: 0.992
Locus YDR150W, strain NUM1, active compounds read low
  normalized growth: 1
Locus YEL061C, strain CIN8, active compounds read low
  normalized growth: 0.804 (active)
Locus YGR078C, strain PAC10, active compounds read low
  normalized growth: 0.988
[2]
  normalized growth: 0.605 (active)
Locus YHR087W, strain rtc3, active compounds read low
  normalized growth: 1.04
Locus YJL187C, strain SWE1, active compounds read low
  normalized growth: 0.981
Locus YJR043C, strain POL32, active compounds read low
  normalized growth: 0.996
Locus YJR075W, strain HOC1, active compounds read low
  normalized growth: 1.04
Locus YLR039C, strain RIC1, active compounds read low
  normalized growth: 0.966
Locus YLR058C, strain SHM2 (second series), active compounds read low
  normalized growth: 0.996
Locus YLR085C, strain ARP6, active compounds read low
  normalized growth: 0.198 (active)
Locus YLR262C, strain YPT6, active compounds read low
  normalized growth: 1.06
Locus YML094W, strain GIM5, active compounds read low
  normalized growth: 0.759 (active)
Locus YMR219W, strain ESC1, active compounds read low
  normalized growth: 0.999
Locus YMR263W, strain SAP30, active compounds read low
  normalized growth: 0.919
Locus YNL128W, strain TEP1, active compounds read low
  normalized growth: 0.944
Locus YNL153C, strain GIM3, active compounds read low
  normalized growth: 0.961
Locus YNL298W, strain CLA4 (second series), active compounds read low
  normalized growth: 0.661 (active)
Locus YNL322C, strain KRE1, active compounds read low
  normalized growth: 1.04
Locus YNR030W, strain Alg12, active compounds read low
  normalized growth: 0.811 (active)
Locus YPL055C, strain LGE1, active compounds read low
  normalized growth: 0.849
Locus YPL241C, strain CIN2, active compounds read low
  normalized growth: 0.889
Locus YPR135W, strain CTF4, active compounds read low
  normalized growth: 0.655

## Cc1cccc(Cl)c1/C=N\NC(N)=S
Locus YAR019C, strain CDC15, active compounds read low
  normalized growth: 0.868 (active)
Locus YBL105C, strain PKC1, active compounds read low
  normalized growth: 0.911
Locus YBR135W, strain CKS1, active compounds read low
  normalized growth: 0.904
Locus YBR136W, strain MEC1, active compounds read low
  normalized growth: 0.862 (active)
Locus YBR160W, strain CDC28, active compounds read low
  normalized growth: 0.892 (active)
Locus YDL017W, strain CDC7, active compounds read low
  normalized growth: 0.896 (active)
Locus YDL028C, strain MPS1, active compounds read low
  normalized growth: 0.88 (active)
[1]
  normalized growth: 0.89 (active)
Locus YDL108W, strain KIN28, active compounds read low
  normalized growth: 0.869 (active)
Locus YDL132W, strain cdc53, active compounds read low
  normalized growth: 0.877 (active)
Locus YDL214C, strain PRR2, active compounds read low
  normalized growth: 0.867
Locus YDR052C, strain DBF4, active compounds read low
  normalized growth: 0.858 (active)
Locus YDR054C, strain cdc34, active compounds read low
  normalized growth: 0.865 (active)
Locus YDR226W, strain ADK1, active compounds read low
  normalized growth: 0.826 (active)
Locus YDR477W, strain SNF1, active compounds read low
  normalized growth: 0.765
Locus YER123W, strain YCK3, active compounds read low
  normalized growth: 0.873
Locus YER133W, strain GLC7, active compounds read low
  normalized growth: 0.805
Locus YFL009W, strain cdc4, active compounds read low
  normalized growth: 0.881 (active)
Locus YFL029C, strain CAK1, active compounds read low
  normalized growth: 0.865 (active)
Locus YFR003C, strain YPI1, active compounds read low
  normalized growth: 0.899 (active)
Locus YFR019W, strain FAB1, active compounds read low
  normalized growth: 0.957
Locus YFR028C, strain CDC14, active compounds read low
  normalized growth: 0.828 (active)
Locus YGR040W, strain KSS1, active compounds read low
  normalized growth: 0.8
Locus YGR052W, strain FMP48, active compounds read low
  normalized growth: 0.818
Locus YGR092W, strain DBF2, active compounds read low
  normalized growth: 0.79
[2]
  normalized growth: 0.644 (active)
Locus YHR079C, strain IRE1, active compounds read low
  normalized growth: 0.94
Locus YHR082C, strain KSP1, active compounds read low
  normalized growth: 0.893
Locus YHR205W, strain SCH9, active compounds read low
  normalized growth: 1.02
Locus YIL147C, strain SLN1, active compounds read low
  normalized growth: 0.87 (active)
Locus YJL095W, strain BCK1, active compounds read low
  normalized growth: 0.934
Locus YJL128C, strain PBS2, active compounds read low
  normalized growth: 0.973
Locus YJL157C, strain FAR1, active compounds read low
  normalized growth: 0.855
Locus YJR016C, strain ILV3, active compounds read low
  normalized growth: 0.885 (active)
Locus YJR066W, strain TOR1 (second series), active compounds read low
  normalized growth: 0.837
Locus YJR066W, strain TOR1, active compounds read low
  normalized growth: 0.755
Locus YKL048C, strain ELM1, active compounds read low
  normalized growth: 0.88
Locus YKL067W, strain YNK1, active compounds read low
  normalized growth: 0.886
Locus YKL101W, strain HSL1, active compounds read low
  normalized growth: 0.919
Locus YKL193C, strain SDS22, active compounds read low
  normalized growth: 0.872 (active)
Locus YKL203C, strain TOR2, active compounds read low
  normalized growth: 0.671 (active)
Locus YLR113W, strain HOG1, active compounds read low
  normalized growth: 1.04
Locus YLR133W, strain CKI1, active compounds read low
  normalized growth: 0.886
Locus YLR403W, strain SFP1, active compounds read low
  normalized growth: 0.756
Locus YML070W, strain DAK1, active compounds read low
  normalized growth: 0.932
Locus YMR205C, strain PFK2 (second series), active compounds read low
  normalized growth: 0.886
Locus YMR277W, strain FCP1, active compounds read low
  normalized growth: 0.87 (active)
Locus YNL006W, strain LST8, active compounds read low
  normalized growth: 0.953
Locus YNL020C, strain ARK1, active compounds read low
  normalized growth: 0.904
Locus YNL161W, strain CBK1, active compounds read low
  normalized growth: 0.924
Locus YNL183C, strain NPR1, active compounds read low
  normalized growth: 0.77
Locus YNL207W, strain RIO2, active compounds read low
  normalized growth: 0.845 (active)
Locus YNL222W, strain SSU72, active compounds read low
  normalized growth: 0.931
Locus YNL307C, strain MCK1 (second series), active compounds read low
  normalized growth: 0.797
Locus YOL136C, strain PFK27, active compounds read low
  normalized growth: 0.948
Locus YOR061W, strain CKA2, active compounds read low
  normalized growth: 0.864
Locus YOR119C, strain RIO1, active compounds read low
  normalized growth: 0.625 (active)
Locus YOR231W, strain MKK1, active compounds read low
  normalized growth: 0.949
Locus YOR329C, strain SCD5, active compounds read low
  normalized growth: 0.927
Locus YPL031C, strain PHO85, active compounds read low
  normalized growth: 0.824
Locus YPL153C, strain RAD53, active compounds read low
  normalized growth: 0.868
Locus YPL204W, strain HRR25, active compounds read low
  normalized growth: 0.877
Locus YPL209C, strain IPL1, active compounds read low
  normalized growth: 0.912
Locus YPL256C, strain CLN2, active compounds read low
  normalized growth: 1.03
Locus YPR025C, strain CCL1, active compounds read low
  normalized growth: 0.914
Locus YPR106W, strain ISR1, active compounds read low
  normalized growth: 0.927
Locus YPR111W, strain DBF20, active compounds read low
  normalized growth: 0.919
Strain NNK1, active compounds read low
  normalized growth: 0.932
